Measured values from PubChem BioAssay (NCATS).
Records with an inconclusive call do not appear. Activity calls are given as the source filed them. Calls follow the shape of the dose curve; as a rule, active = well fitted curve in the direction sought with a large enough effect; inconclusive = small, poorly fitted or top-dose-only effect, or another doubt; inactive = no such curve, though single readings can be large; an effect the other way counts as inactive or inconclusive.

Experiments:
[1] = molecular target: Protein phosphatase 1D (Homo sapiens) (UniProt O15297); assay: RapidFire Mass Spectrometry qHTS Assay for Modulators of WT P53-Induced Phosphatase 1 (WIP1) (AID 1347424);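 also: amount of dephosphorylated VEPPL-S-QETFS peptide product formed by WIP1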; also: potency is read from the fitted curve at half-maximal effect;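 as to activity change, negative = inhibition: series mostly up to about 63 µM; plate controls were DMSO wells for no effect and GSK830371 inhibitor control at 10 µM for full effect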
How it was run: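 10 nM WIP1 preincubated with compounds 1 hr at room temperature in pH 7.5 Tris buffer with 30 mM MgCl2, 1 mM TCEP; 2 uM VEPPL-pS-QETFS phosphopeptide for 5 min, formic acid quench; dephosphorylated product quantified by RapidFire MS against labelled standard.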

[2] = molecular target: Protein phosphatase 1D (Homo sapiens) (UniProt O15297); assay: Rhodamine-PBP qHTS Assay for Modulators of WT P53-Induced Phosphatase 1 (WIP1) (AID 1347425); also: % of control where 0% means no effect
How it was run: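 Read-out: Rhodamine-PBP fluorescence (ex 525/em 598 nm) for released Pi, read each minute for 11 min after adding 10 uM VEPPL-pS-QETFS; signal taken as f1 minus pre-substrate f0. Enzyme 5 nM WIP1 with 1 hr room-temperature compound preincubation.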

[3] = molecular target: Calcium and integrin-binding protein 1 (Homo sapiens) (UniProt Q99828); assay: Primary qHTS for Identification of Calcium Integrin Binding Protein 1 (CIB1) Competitor (AID 1508620);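 also: GST tagged CIB1 binding a fluorescein labelled alphaIIb integrin peptide tracer; top concentration of the series differs between compounds; % is scaled to controls: 0 for no effect and ±100 for the full control effect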
How it was run: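 Fluorescence polarization competition: GST-tagged CIB1 (1 uM final) preincubated with compound 15 min at room temperature, then FITC-labelled alphaIIb peptide (100 nM final) added. After 15 min at room temperature, polarization read at Ex 480/Em 540.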

[4] = Primary qHTS for inhibitors of La Crosse Virus (LACV) - induced cell death in SH-SY5Y cells (AID 1508616);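 also: top concentration of the series differs between compounds; 0% = infected DMSO wells and 100% = uninfected DMSO wells; higher means more rescue of cells from virus-induced death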
How it was run: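 SH-SY5Y cells (6000/well) plated 24 h, then given compounds by pin transfer and LACV at 0.01 MOI for 6 days at 37C. Viability measured by ATPLite luminescence, normalized to infected DMSO and uninfected DMSO.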

[5] = Counterscreen qHTS for small molecule stabilizers of the endoplasmic reticulum resident proteome: GLuc-NoTag assay (AID 1508627);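 also: SH-SY5Y cells given compound then 100 nM thapsigargin to empty ER calcium; series mostly up to about 76 µM; 0% = thapsigargin alone and -100% = DMSO vehicle control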
How it was run: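 SH-SY5Y cells stably expressing constitutively secreted GLuc without SERCaMP tag, exposed to compound for 19 hr, then to 100 nM thapsigargin for 4 hr at 37C. Medium luciferase was read by coelenterazine luminescence without lysis.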

[6] = Confirmatory qHTS for small molecule stabilizers of the endoplasmic reticulum resident proteome: Secreted ER Calcium Modulated Protein (SERCaMP) assay (AID 1508628); also: nearly all actives have a fitted effect of over 40% in size; also: potency is read from the fitted curve at half-maximal effect
How it was run: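 SH-SY5Y cells stably expressing GLuc-SERCaMP, treated 16 h with compound (primary 1.53, 7.67, 38.3 uM; confirmation 11 concentrations, up to 76.6 uM), then 100 nM thapsigargin for 4 h. Secreted Gaussia luciferase in medium read by coelenterazine luminescence.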

[7] = molecular target: Calcium and integrin-binding protein 1 (Homo sapiens) (UniProt Q99828); assay: Confirmatory qHTS for Identification of Calcium Integrin Binding Protein 1 (CIB1) Competitor (AID 1508617); also: potency is read from the fitted curve at half-maximal effect; nearly all actives have a fitted effect of over 65% in size
How it was run: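 Fluorescence polarization competition: CIB1-GST (1 uM final) in 5 mM HEPES pH 7.4, 125 mM NaCl, 5 mM CaCl2, 0.01% Tween20 preincubated 15 min RT with compound (up to 114 uM), then FITC-alphaIIb peptide (100 nM) added, 15 min RT.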

Sequence of Calcium and integrin-binding protein 1 (Homo sapiens) (Q99828 whole entry, looked up): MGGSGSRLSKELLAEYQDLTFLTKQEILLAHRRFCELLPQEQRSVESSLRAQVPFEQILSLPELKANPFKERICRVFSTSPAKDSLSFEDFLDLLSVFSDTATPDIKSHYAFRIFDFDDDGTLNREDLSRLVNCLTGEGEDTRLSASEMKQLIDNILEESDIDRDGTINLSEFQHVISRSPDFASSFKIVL
Sequence of Protein phosphatase 1D (Homo sapiens) (O15297 whole entry, looked up): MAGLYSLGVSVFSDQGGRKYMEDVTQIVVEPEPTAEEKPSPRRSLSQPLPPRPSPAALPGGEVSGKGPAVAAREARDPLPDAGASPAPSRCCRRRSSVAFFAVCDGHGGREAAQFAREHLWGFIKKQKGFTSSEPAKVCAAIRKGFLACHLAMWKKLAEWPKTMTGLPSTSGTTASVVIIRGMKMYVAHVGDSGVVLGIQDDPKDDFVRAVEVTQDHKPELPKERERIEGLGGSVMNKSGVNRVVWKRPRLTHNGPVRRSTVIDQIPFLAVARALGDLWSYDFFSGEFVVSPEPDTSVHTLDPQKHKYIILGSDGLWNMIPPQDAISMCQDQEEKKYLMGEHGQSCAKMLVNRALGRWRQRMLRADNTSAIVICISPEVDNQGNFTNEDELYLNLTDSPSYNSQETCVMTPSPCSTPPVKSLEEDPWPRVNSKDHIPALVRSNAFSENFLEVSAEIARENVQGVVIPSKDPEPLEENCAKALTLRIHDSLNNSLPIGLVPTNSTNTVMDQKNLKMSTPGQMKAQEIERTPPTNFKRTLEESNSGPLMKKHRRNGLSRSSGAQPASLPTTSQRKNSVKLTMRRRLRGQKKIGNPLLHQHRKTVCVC

Cc1cc(N)c2cc(NC(=O)Nc3ccc4nc(C)cc(N)c4c3)ccc2n1
inactive: Potency [1] | outcome [2] | Potency [3]

CCN1CCN(c2cc3c(cc2F)c(=O)c(C(=O)O)cn3C2CC2)CC1
inactive: Potency [1] | outcome [2] | Potency [4] | Potency [3] | outcome [5] | Potency [6]

Oc1c(Cl)cc(Cl)cc1Sc1cc(Cl)cc(Cl)c1O
active: Potency [1] 12.6 µM
inactive: Potency [4]

Nc1ccc(C(=O)Nc2ccccc2N)cc1
inactive: Potency [1] | outcome [2] | Potency [3]

COc1ccc(CN2CCN(C(c3ccc(F)cc3)c3ccc(F)cc3)CC2)c(OC)c1OC
inactive: Potency [1] | outcome [2] | Potency [4] | Potency [3]

CCN(CCCCOC(=O)c1ccc(OC)c(OC)c1)C(C)Cc1ccc(OC)cc1 (stereo not drawn)
inactive: Potency [1] | outcome [2] | Potency [3]

NC(=NCCCCCCN=C(N)/N=C(\N)Nc1ccc(Cl)cc1)/N=C(\N)Nc1ccc(Cl)cc1
inactive: Potency [1] | outcome [2] | Potency [3]

Nc1ccc(/C=C/c2ccc(N)cc2S(=O)(=O)O)c(S(=O)(=O)O)c1
inactive: activity change, negative = inhibition [1] -4.22% [at 0.505 µM] | activity change, negative = inhibition [2] 11.7% [at 0.575 µM] | activity change [4] 5.33% [at 0.0343 µM] | activity change, negative = inhibition [3] -1.2% [at 1.07 µM]

Cc1ncc(CSSCc2cnc(C)c(O)c2CO)c(CO)c1O
inactive: Potency [1] | outcome [2] | Potency [4] | Potency [3]

Nc1nc2ncc(CNc3ccc(C(=O)N[C@@H](CCC(=O)O)C(=O)O)cc3)nc2c(=O)[nH]1
inactive: Potency [1] | outcome [2] | Potency [4] | Potency [3] | outcome [5] | Potency [6]

O=C(O)CNC(=O)c1ccccc1
inactive: Potency [1] | outcome [2] | Potency [4] | Potency [3]

CC(=O)N(O)CCCCCNC(=O)CCC(=O)N(O)CCCCCNC(=O)CCC(=O)N(O)CCCCCN
inactive: Potency [1] | outcome [2] | Potency [3]

CN(C)C(=S)SC(=S)N(C)C
inactive: Potency [1] | outcome [2] | Potency [4] | Potency [3] | outcome [5] | Potency [6]

Cc1ccccc1C(=O)Nc1ccc(C(=O)N2CCCC(N(C)C)c3ccccc32)cc1 (stereo not drawn)
inactive: Potency [1] | outcome [2] | Potency [3]

CCCC(=O)Nc1ccc(OCC(O)CNC(C)C)c(C(C)=O)c1 (stereo not drawn)
inactive: Potency [1] | outcome [2] | Potency [4] | Potency [3]

C=CCc1ccc(O)c(OC)c1
inactive: Potency [1] | outcome [2] | Potency [4] | Potency [3]

CN1CCCC(CC2c3ccccc3Sc3ccccc32)C1 (stereo not drawn)
inactive: Potency [1] | outcome [2] | Potency [4] | Potency [3]
active: Potency [6] 22.4 µM

CCN1CCCC1=O
inactive: Potency [1] | outcome [2] | Potency [3]

CC(C)N=C(N)/N=C(\N)Nc1ccc(Cl)cc1
inactive: Potency [1] | outcome [2] | Potency [4] | Potency [3] | outcome [5]

c1ccc(-c2ccc(C(c3ccccc3)n3ccnc3)cc2)cc1 (stereo not drawn)
inactive: Potency [1] | outcome [2] | Potency [4] | Potency [3] | Potency [6]

NCCC(O)(P(=O)(O)O)P(=O)(O)O
inactive: Potency [1] | outcome [2] | Potency [3]

C[C@@H]1C[C@H]2[C@@H]3CCC4=CC(=O)C=C[C@]4(C)[C@@]3(F)[C@@H](O)C[C@]2(C)[C@H]1C(=O)CO
inactive: Potency [1] | outcome [2] | Potency [4] | Potency [3]

O=c1c(-c2ccccc2)c1-c1ccccc1
inactive: Potency [1] | outcome [2] | Potency [3]

O=C1c2ccccc2C(=O)C1c1ccccc1
inactive: Potency [1] | outcome [2] | Potency [4] | Potency [3]

CC(=O)Oc1ccc(C(=C2CCCCC2)c2ccc(OC(C)=O)cc2)cc1
inactive: Potency [1] | outcome [2] | Potency [4] | Potency [3] | Potency [6]

CN1CCN(C(c2ccccc2)c2ccccc2)CC1
inactive: Potency [1] | outcome [2] | Potency [4] | Potency [3] | outcome [5]

CC1=C(C(=O)OC(C)C)C(c2cccc([N+](=O)[O-])c2)C(C(=O)OC2CN(C(c3ccccc3)c3ccccc3)C2)=C(N)N1 (stereo not drawn)
active: Potency [6] 28.2 µM
inactive: Potency [1] | outcome [2] | Potency [4] | Potency [3]

OC[C@H]1O[C@@H](n2cnc3c(=S)nc[nH]c32)[C@H](O)[C@@H]1O
inactive: Potency [1] | outcome [2] | Potency [4] | Potency [3]

CCCOC(C(=O)OC1CCN(C)CC1)(c1ccccc1)c1ccccc1
inactive: Potency [1] | outcome [2] | Potency [4] | Potency [3] | outcome [5]

C[C@]12C=CC(=O)C=C1CC[C@@H]1[C@@H]2[C@@H](O)C[C@@]2(C)[C@H]1CC[C@]2(O)C(=O)CO
inactive: Potency [1] | outcome [2] | Potency [4] | Potency [3]

CCCCC(CC)CN=C(N)NC(N)=NCCCCCCN=C(N)NC(N)=NCC(CC)CCCC (stereo not drawn)
active: Potency [7] 28.2 µM
